Test results reported in PubChem BioAssay (NCATS).
Results filed as inconclusive are left out. Active and inactive are the calls of the source. Calls follow the shape of the full dose curve.

Assay: Confirmatory qHTS for VERO E6 Cytotoxicity Assay: Counterscreen for SARS-CoV-2 CPE Assay (AID 1508605); also: nearly all actives have a fitted effect of over 60% in size; as to activity change, negative = cytotoxic: % is scaled to controls: 0 for no effect and ±100 for the full control effect
Conditions: cell viability luminescence; series mostly up to 20 µM; activity change, negative = cytotoxic: at the top concentration
Potency is read from the fitted curve at half-maximal effect.

Row | SMILES | activity change, negative = cytotoxic | Potency
1 | CC(C)[C@H]1C(=O)N[C@H](CO)Cc2c[nH]c3cccc(c23)N1C | -25.8% [at 10 µM] (inactive) | 
2 | CN(C)c1ccc(C2Nc3ccc4ccccc4c3C3=C2C(=O)CC(C)(C)C3)cc1Br (stereo unspecified) | -9.02% (inactive) | 
3 | CC1(N2CCC(n3c([C@@H]4CCCNC4)nc4ccccc43)CC2)CCCCCCC1 | -20.7% (inactive) | 
4 | COc1cccc2c1CCCC2CCCN1CCN(C2CCCCC2)CC1 (stereo unspecified) | -20.2% (inactive) | 
5 | O=C(c1ccc(Nc2nccc(-c3cc4ccccc4s3)n2)cc1)N1CCC(N2CCCC2)CC1 |  | 10 µM (active)

Assay: Confirmatory qHTS for activators (rescue) of SARS-CoV-2 Cytopathic Effect (CPE) (AID 1508606); also: nearly all actives have a fitted effect of over 70% in size; as to CPE rescue (activation): 0% is about no effect
Conditions: Vero E6 SARS-CoV-2 CPE rescue, viability luminescence; series mostly up to 20 µM; CPE rescue (activation): at the top concentration

Row | SMILES | Potency | CPE rescue (activation)
6 | CC(C)[C@H]1C(=O)N[C@H](CO)Cc2c[nH]c3cccc(c23)N1C | 1.39 µM (active) | 
7 | CN(C)c1ccc(C2Nc3ccc4ccccc4c3C3=C2C(=O)CC(C)(C)C3)cc1Br (stereo unspecified) |  | -0.826% (inactive)
8 | S=C(NCc1ccc2c(c1)OCO2)N1CCN(c2ncnc3c2oc2ccccc23)CC1 | 3.55 µM (active) | 
9 | CC1(N2CCC(n3c([C@@H]4CCCNC4)nc4ccccc43)CC2)CCCCCCC1 | 2.82 µM (active) | 
10 | COc1cccc2c1CCCC2CCCN1CCN(C2CCCCC2)CC1 (stereo unspecified) | 11.2 µM (active) | 
11 | O=C(c1ccc(Nc2nccc(-c3cc4ccccc4s3)n2)cc1)N1CCC(N2CCCC2)CC1 | 3.55 µM (active) | 
